The nature of experiment [1]: qHTS assay to identify small molecule agonists of the sonic hedgehog signaling (Shh) pathway (AID 1259368; calls by dose curve;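 also: NIH/3T3-derived 3T3Gli1-Luc cells carrying a stable Gli1-driven firefly luciferase reporter; series mostly up to about 92 µM; nearly all actives have a fitted effect of over 15% in size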). Put shortly:
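NIH/3T3-derived 3T3Gli1-Luc cells with stably integrated Gli1-driven firefly luciferase, 2,000 cells/well, compounds added after 4 hr. Incubated 24 hr at 37C, 5% CO2; luminescence read after 30 min with luciferase reagent at room temperature.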

The nature of experiment [2]: qHTS assay to identify small molecule antagonists of the sonic hedgehog signaling (Shh) pathway (AID 1259369; calls by dose curve; also: nearly all actives have a fitted effect of over 45% in size; also: potency is read from the fitted curve at half-maximal effect). Put shortly: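 NIH/3T3-derived Gli1-Luc reporter cells plated 4 h, dosed with compound, then stimulated with conditioned medium for 24 h at 37 C. Firefly luciferase luminescence read after 30 min with detection reagent at room temperature.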
A short description of experiment [3]: qHTS assay to identify small molecule agonists of the androgen receptor (AR) signaling pathway in the presence of an antagonist - cell viability counter screen (AID 1259379). Also: nearly all actives have a fitted effect of over 25% in size. Also: potency is read from the fitted curve at half-maximal effect. The method, boiled down:
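MDA-kb2 cells (MMTV-luciferase, AR/GR), 3,000/well, 5 h attachment, then 3.0 µM nilutamide (final) and compounds at 15 concentrations. Viability by CellTiter-Fluor fluorescence after 16 h at 37 °C, 0% CO2, in the reporter wells.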

The nature of experiment [4]: qHTS assay to identify small molecule agonists of the estrogen receptor beta (ER-beta) signaling pathway - cell viability counter screen (AID 1259380). Also: nearly all actives have a fitted effect of over 30% in size. Also: potency is read from the fitted curve at half-maximal effect. The method, boiled down:
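ER-beta-UAS-bla HEK293T cells in medium with 2% charcoal-stripped FBS, pre-incubated 6 hr, then treated 16 hr at 37C. Cytotoxicity read in the same wells by CellTiter-Glo luminescence after 30 min at room temperature.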

The nature of experiment [5]: qHTS assay to identify small molecule antagonists of the estrogen receptor beta (ER-beta) signaling pathway - cell viability counter screen (AID 1259382).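 Also: HEK293T cells carrying ER-beta-UAS-bla reporter stimulated with estradiol; series mostly up to about 92 µM; nearly all actives have a fitted effect of over 55% in size.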 Put shortly:
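ER-beta-UAS-bla HEK293T cells in 2% charcoal-stripped FBS medium, treated with compound plus 1 nM 17-beta-estradiol for 16 h at 37C. Viability read by CellTiter-Glo luminescence after 30 min at room temperature in the same wells.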

A short description of experiment [6]: qHTS assay to identify small molecule agonists of the estrogen receptor alpha (ER-alpha) signaling pathway in the presence of an antagonist - cell viability counter screen (AID 1259386).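 Also: series mostly up to about 92 µM; cells exposed to compounds for 22 h at 37 °C before the viability read; nearly all actives have a fitted effect of over 30% in size.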 Put shortly:
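Cell viability in VM7Luc4E2 cells (endogenous full-length ER-alpha) measured by CellTiter-Fluor fluorescence in the same wells as the luciferase screen. Cells pre-cultured 5 days in charcoal-stripped serum, then treated 22 h with compounds at 15 concentrations plus 10.0nM ICI-182,780.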

In experiment [7] the target is Progesterone receptor (Homo sapiens) (UniProt P06401). Put plainly: qHTS assay to identify small molecule agonists of the progesterone receptor (PR) signaling pathway (AID 1346784; calls by dose curve; also: nearly all actives have a fitted effect of over 30% in size). The method, boiled down:
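Using charcoal-stripped serum (2%) to limit endogenous steroids, PR-UAS-bla HEK 293T cells received compounds for 16 hr at 37C after 6 hr plating; beta-lactamase FRET fluorescence was recorded following 2 hr substrate loading at room temperature.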

Experiment [8] shares this target. Put plainly: qHTS assay to identify small molecule antagonists of the progesterone receptor (PR) signaling pathway (AID 1346795; active = well fitted inhibition curve with a large enough effect in the signal ratio in the repeat runs, not every such curve was filed as active; the % refers to the signal ratio; also: potency is read from the fitted curve at half-maximal effect). The method, boiled down: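 Inhibition of R5020-induced (1 nM final) beta-lactamase reporter signal in PR-UAS-bla HEK293T cells was scored by FRET fluorescence after overnight (16 hr) compound treatment.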
A short description of experiment [9]: qHTS assay to identify small molecule antagonists of the progesterone receptor (PR) signaling pathway - cell viability counter screen (AID 1346798). Also: series mostly up to about 92 µM; nearly all actives have a fitted effect of over 50% in size. The method, boiled down: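 ATP content as viability readout: CellTiter-Glo luminescence, 30 min room temperature, in PR-UAS-bla HEK293T cells after 16 hr compound/R5020 treatment at 37C and 5% CO2.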
The nature of experiment [10]: qHTS assay to identify small molecule agonists of the progesterone receptor (PR) signaling pathway - cell viability counter screen (AID 1346799; calls by dose curve; also: nearly all actives have a fitted effect of over 45% in size). Put shortly:
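Cytotoxicity in PR-bla HEK293T cells: 16 h compound, 37C; CellTiter-Glo added post-FRET read; luminescence after 30 min RT.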

A short description of experiment [11]: qHTS assay to identify small molecule antagonists of the TGF-beta/Smad signaling pathway - cell viability counter screen (AID 1346824). Also: nearly all actives have a fitted effect of over 50% in size. The method, boiled down: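 Cytotoxicity counter-screen run in the same wells as the beta-lactamase Smad reporter read: CellTiter-Glo luminescence after 30 min at room temperature. HEK 293T SBE-bla cells had 5 hr compound exposure at 37 C with TGF-beta1 (0.25 ng/mL stock).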

The nature of experiment [12]: qHTS assay to identify small molecule agonists of the TGF-beta/Smad signaling pathway - cell viability counter screen (AID 1346829). Also: top concentration of the series differs between compounds; nearly all actives have a fitted effect of over 45% in size. The method, boiled down:
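Cytotoxicity counter screen: CellTiter-Glo luminescence (30 min, room temperature) measured in the SBE-bla HEK 293T reporter wells after 5 hr compound treatment at 37 C and the 2 hr substrate step.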

The nature of experiment [13]: qHTS assay to identify small molecule agonists of the TGF-beta/Smad signaling pathway (AID 1346859; active = well fitted activation curve with a large enough effect in the signal ratio in the repeat runs, not every such curve was filed as active; the % refers to the signal ratio; also: series mostly up to about 77 µM). Put shortly:
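Stable Smad binding element-beta-lactamase HEK 293T cells; 5 hr compound exposure at 37 C under 5% CO2; 2 hr room-temperature substrate step; fluorescence excited at 405 nm, collected at 460 nm and 530 nm.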

The target in experiment [14] is Thyrotropin-releasing hormone receptor (Homo sapiens) (UniProt P34981). Put plainly: qHTS assay to identify small molecule antagonists of the thyrotropin-releasing hormone receptor (TRHR) signaling pathway (AID 1346877; active = well fitted inhibition curve with a large enough effect in the repeat runs, not every such curve was filed as active; also: series mostly up to about 51 µM). Put shortly:
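TRHR-expressing HEK293 cells loaded with calcium dye for 2 h at 37 C; compounds pre-incubated 5 min at room temperature before TRH challenge at 1 nM final. Intracellular calcium fluorescence read kinetically for 3 min; 15 concentrations in triplicate.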

Experiment [15] can be described thus: qHTS assay to identify small molecule agonists or antagonists of the thyroid stimulating hormone receptor (TSHR) signaling pathway - wild type cell line counter screen (AID 1259384; calls by dose curve). The method, boiled down: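 Counter screen in untransfected Hek293: compounds (15-point titration, triplicate) plus phosphodiesterase inhibitor Ro20-1724 added after 18 h plating; 30 min RT. Intracellular cAMP via competitive d2/cryptate immunoassay, 1 h incubation.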

Experiment [16] has as its target Thyrotropin receptor (Homo sapiens) (UniProt P16473). The experiment is described as follows: qHTS assay to identify small molecule antagonists of the thyroid stimulating hormone receptor (TSHR) signaling pathway (AID 1259385; calls by dose curve; also: nearly all actives have a fitted effect of over 20% in size). The method, boiled down:
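Antagonist mode: compound-treated TSHR-expressing HEK293 cells were stimulated with 1.5 ng/mL TSH (final) in presence of Ro20-1724 for 30 min at RT. HTRF cAMP detection after 1 h; each compound tested at 15 concentrations, triplicate.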

Experiment [17] addresses Estrogen receptor beta (Homo sapiens) (UniProt Q92731). The experiment is described as follows: qHTS assay to identify small molecule agonists of the estrogen receptor beta (ER-beta) signaling pathway (AID 1259377; active = well fitted activation curve with a large enough effect in the signal ratio in the repeat runs, not every such curve was filed as active; the % refers to the signal ratio). Put shortly: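 In HEK293T cells bearing a UAS-beta-lactamase reporter under ER-beta control, DMSO-delivered compounds were incubated for 16 hr at 37C. Activity was detected as fluorescence 2 hours after LiveBLAzer B/G FRET substrate addition.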

The target in experiment [18] is Estrogen receptor (Homo sapiens) (UniProt P03372). Put plainly: qHTS assay to identify small molecule agonists of the estrogen receptor alpha (ER-alpha) signaling pathway in the presence of an antagonist (AID 1259383; calls by dose curve; also: top concentration of the series differs between compounds; nearly all actives have a fitted effect of over 15% in size). Put shortly:
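VM7Luc4E2 cells express endogenous full-length ER-alpha with an ERE-luciferase reporter and were hormone-deprived for 5 days. Compounds at 15 concentrations were added with 10.0nM ICI-182,780 for 22hr at 37C. Luminescence was read with ONE-Glo.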

“And” between values parts separate entries of the source, which are not always exact repeats. Identical values can stand only once. Inconclusive results are not listed. Some compounds were tested as several samples or in several runs, with calls that do not always agree. The source made the active and inactive calls. Unless noted, calls follow the shape of the dose curve; as a rule, active = well fitted curve in the direction sought with a large enough effect in the repeat runs; inconclusive = weak or mixed curves; inactive = no such curve, though single readings can be large; an effect the other way counts as inactive or inconclusive.

Chain of Thyrotropin-releasing hormone receptor (Homo sapiens) (P34981 whole entry, looked up): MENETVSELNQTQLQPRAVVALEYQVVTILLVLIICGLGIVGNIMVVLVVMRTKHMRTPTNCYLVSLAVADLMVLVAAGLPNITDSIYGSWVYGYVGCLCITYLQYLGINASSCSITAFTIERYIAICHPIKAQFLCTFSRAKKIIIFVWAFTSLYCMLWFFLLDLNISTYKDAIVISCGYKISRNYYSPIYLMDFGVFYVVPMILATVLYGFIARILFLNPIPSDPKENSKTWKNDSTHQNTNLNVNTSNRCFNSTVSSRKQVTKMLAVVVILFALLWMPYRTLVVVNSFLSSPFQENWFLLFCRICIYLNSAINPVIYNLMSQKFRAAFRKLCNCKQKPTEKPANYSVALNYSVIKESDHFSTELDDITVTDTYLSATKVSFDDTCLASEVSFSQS
Chain of Thyrotropin receptor (Homo sapiens) (P16473 whole entry, looked up): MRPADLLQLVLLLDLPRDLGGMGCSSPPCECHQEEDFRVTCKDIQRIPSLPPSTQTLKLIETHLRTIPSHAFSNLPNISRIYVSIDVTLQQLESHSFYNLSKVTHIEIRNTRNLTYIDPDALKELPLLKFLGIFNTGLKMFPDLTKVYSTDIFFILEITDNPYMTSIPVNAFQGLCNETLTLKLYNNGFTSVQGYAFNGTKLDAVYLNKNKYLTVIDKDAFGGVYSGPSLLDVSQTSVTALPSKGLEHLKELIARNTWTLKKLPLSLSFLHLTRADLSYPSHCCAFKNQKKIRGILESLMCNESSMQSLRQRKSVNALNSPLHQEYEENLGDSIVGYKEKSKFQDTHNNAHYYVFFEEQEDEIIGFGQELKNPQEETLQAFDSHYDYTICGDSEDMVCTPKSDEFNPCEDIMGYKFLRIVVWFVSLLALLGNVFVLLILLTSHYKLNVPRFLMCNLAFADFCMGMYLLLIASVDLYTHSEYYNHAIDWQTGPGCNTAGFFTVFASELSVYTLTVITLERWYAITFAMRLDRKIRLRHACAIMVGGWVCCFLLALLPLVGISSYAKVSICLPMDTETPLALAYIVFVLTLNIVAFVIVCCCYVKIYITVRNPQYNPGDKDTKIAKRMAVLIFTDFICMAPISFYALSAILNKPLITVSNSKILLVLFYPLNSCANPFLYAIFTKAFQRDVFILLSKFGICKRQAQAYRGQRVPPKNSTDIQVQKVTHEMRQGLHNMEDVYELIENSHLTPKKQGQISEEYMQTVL
Chain of Progesterone receptor (Homo sapiens) (P06401 whole entry, looked up): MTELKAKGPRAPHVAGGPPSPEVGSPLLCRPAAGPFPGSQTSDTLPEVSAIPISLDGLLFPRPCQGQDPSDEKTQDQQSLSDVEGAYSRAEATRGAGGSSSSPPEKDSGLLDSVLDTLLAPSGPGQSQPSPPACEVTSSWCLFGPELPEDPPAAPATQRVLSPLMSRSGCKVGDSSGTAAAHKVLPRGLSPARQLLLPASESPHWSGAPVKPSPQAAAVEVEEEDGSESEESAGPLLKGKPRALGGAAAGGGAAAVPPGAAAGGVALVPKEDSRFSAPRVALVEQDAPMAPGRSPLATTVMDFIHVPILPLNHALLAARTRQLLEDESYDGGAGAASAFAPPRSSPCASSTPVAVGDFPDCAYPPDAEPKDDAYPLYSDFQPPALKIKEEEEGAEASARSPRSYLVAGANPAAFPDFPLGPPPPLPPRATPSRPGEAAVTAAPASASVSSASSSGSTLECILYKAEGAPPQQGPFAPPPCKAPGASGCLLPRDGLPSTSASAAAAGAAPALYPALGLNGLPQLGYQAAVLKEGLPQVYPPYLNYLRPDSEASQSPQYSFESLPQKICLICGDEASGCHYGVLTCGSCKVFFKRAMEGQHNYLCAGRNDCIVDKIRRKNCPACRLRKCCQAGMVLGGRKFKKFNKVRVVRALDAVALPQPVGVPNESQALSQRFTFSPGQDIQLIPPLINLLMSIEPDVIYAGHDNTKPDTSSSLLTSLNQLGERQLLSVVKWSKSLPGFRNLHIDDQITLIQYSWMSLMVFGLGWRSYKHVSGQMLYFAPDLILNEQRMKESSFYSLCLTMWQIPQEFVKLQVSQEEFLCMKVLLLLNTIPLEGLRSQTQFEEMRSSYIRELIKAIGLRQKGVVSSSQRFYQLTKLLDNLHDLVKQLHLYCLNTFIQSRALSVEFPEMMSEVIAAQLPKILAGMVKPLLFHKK
Chain of Estrogen receptor (Homo sapiens) (P03372 whole entry, looked up): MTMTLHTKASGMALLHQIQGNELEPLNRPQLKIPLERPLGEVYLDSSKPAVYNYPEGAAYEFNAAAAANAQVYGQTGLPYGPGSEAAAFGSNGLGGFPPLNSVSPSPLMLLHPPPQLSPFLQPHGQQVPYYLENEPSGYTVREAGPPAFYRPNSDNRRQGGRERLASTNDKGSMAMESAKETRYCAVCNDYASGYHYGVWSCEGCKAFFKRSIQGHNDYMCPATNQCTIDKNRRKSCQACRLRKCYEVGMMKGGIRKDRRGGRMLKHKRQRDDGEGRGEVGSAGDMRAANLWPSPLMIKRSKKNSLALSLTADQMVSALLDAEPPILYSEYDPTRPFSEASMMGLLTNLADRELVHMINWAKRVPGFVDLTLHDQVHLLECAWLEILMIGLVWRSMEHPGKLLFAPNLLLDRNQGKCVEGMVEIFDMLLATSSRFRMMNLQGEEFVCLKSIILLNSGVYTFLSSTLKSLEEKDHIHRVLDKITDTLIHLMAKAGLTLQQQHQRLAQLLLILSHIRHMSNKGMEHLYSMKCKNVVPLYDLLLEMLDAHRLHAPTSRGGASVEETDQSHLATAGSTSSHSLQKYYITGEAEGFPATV
Chain of Estrogen receptor beta (Homo sapiens) (Q92731 whole entry, looked up): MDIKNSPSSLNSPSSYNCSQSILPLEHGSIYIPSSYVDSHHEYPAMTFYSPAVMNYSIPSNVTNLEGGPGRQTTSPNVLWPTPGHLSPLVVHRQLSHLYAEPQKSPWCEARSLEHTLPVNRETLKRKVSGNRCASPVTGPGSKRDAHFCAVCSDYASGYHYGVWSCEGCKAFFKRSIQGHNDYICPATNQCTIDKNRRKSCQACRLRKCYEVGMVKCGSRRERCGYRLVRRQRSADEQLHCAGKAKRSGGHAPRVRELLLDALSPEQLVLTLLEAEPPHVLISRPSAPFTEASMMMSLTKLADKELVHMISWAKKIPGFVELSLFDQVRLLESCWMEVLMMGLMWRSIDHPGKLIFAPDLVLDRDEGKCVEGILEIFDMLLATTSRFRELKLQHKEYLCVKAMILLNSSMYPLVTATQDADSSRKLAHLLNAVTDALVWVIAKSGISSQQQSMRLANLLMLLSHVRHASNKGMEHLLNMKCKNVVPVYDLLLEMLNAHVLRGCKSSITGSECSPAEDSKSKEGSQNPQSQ

Regarding `Cc1cccc(N)c1`, the outcome in experiment [1], in experiment [5], in [10], in experiment [13] and in experiment [14] was inactive. For the same molecule, the Potency entry in experiment [2], in experiment [3], in experiment [4], in experiment [6], in experiment [7] and in experiment [8] was “inactive” each time. The Potency entry in experiment [9], in experiment [11] and in experiment [12] was “inactive” each time.

For the molecule `COc1cc(-c2ccc(N)c(OC)c2)ccc1N`, the call in experiment [1], in experiment [5], in experiment [10], in experiment [13] and in [14] was inactive. Also, the Potency is 6.78 µM (active) and 8.24 µM (active) in [2]; “inactive and 52 µM (active)” in [3]; 14.7 µM (active) in experiment [4]; 48.8 µM (active) and 27.3 µM (active) and 46.3 µM (active) in experiment [8]. Besides, the Potency entry in experiment [6], in experiment [7], in experiment [11] and in [12] was “inactive” throughout.

On to `CCOP(=S)(OCC)Oc1ccc([N+](=O)[O-])cc1`, for which the outcome in experiment [1], in experiment [5], in experiment [15], in experiment [16], in experiment [13] and in experiment [14] was inactive. The Potency result in experiment [2], in experiment [3], in experiment [4], in experiment [6], in experiment [7] and in experiment [9] was “inactive” throughout. For the same molecule, the Potency result in experiment [11] and in experiment [12] was “inactive” throughout.

As for `CCNc1nc(Cl)nc(NC(C)C)n1`, the result in experiment [1], in experiment [5], in [18], in experiment [15], in experiment [16] and in experiment [10] was inactive. Besides, the molecule was called inactive in experiment [13] and in experiment [14]. Also, the Potency entry in experiment [17], in experiment [3], in experiment [4], in experiment [6], in experiment [7] and in experiment [8] was “inactive” throughout. The Potency result in [11] and in [12] was “inactive” each time.

As for `CCCOC(=O)c1ccccc1C(=O)OCCC`, the result in experiment [1], in experiment [5], in [10] and in experiment [14] was inactive. Also, the Potency entry in experiment [2], in experiment [3], in [4], in [6], in experiment [7] and in experiment [8] was “inactive” in each case. For the same molecule, the Potency entry in experiment [11] and in experiment [12] was “inactive” each time.

As to `C/C=C/c1ccc2c(c1)OCO2`, the molecule was classed as inactive in [1], in [5], in experiment [15], in [16], in experiment [10] and in experiment [13]. Moreover, the Potency entry in experiment [2], in experiment [3], in experiment [4], in [6], in experiment [7] and in experiment [8] was “inactive” throughout. The Potency entry in experiment [11] and in experiment [12] was “inactive” each time.

`Sc1ccccc1`: the outcome in experiment [1], in [5], in experiment [15], in experiment [16], in [10] and in [14] was inactive. Besides, the Potency result in experiment [2], in experiment [3], in experiment [4], in experiment [6], in experiment [7] and in experiment [8] was “inactive” each time. The Potency result in [11] and in experiment [12] was “inactive” in each case.

As to `Cc1ccc(N=C=O)cc1N=C=O`, the call in [1], in experiment [5], in experiment [10] and in [14] was inactive. Besides, the Potency result in experiment [2], in [3], in experiment [6], in [7], in experiment [8] and in experiment [11] was “inactive” throughout. The Potency result in experiment [12] is “inactive”. In addition, the Potency in [4] is 34.3 µM (active) and inactive.

On to `Oc1ccc(Cl)cc1`, for which the call in experiment [1], in experiment [5], in experiment [15], in experiment [16], in experiment [10] and in experiment [13] was inactive. Besides, in [14], the outcome was inactive. The Potency result in [2], in experiment [3], in experiment [4], in experiment [6], in experiment [7] and in [8] was “inactive” each time. Besides, the Potency entry in experiment [11] and in experiment [12] was “inactive” each time.

With `O=P1(NCCCl)OCCCN1CCCl` (stereo not given), the result in experiment [1], in [5], in [15], in experiment [16], in [10] and in experiment [13] was inactive. The molecule was called inactive in experiment [14]. The Potency result in experiment [2], in [3], in experiment [4], in experiment [6], in experiment [7] and in experiment [8] was “inactive” each time. The Potency result in experiment [9], in experiment [11] and in [12] was “inactive” each time.

Values taken from PubChem BioAssay (Tox21).
